High-throughput results deposited in PubChem BioAssay by Sanford-Burnham Center for Chemical Genomics.
Rows were chosen to be rich in hits. Some 3% of all compounds tested hit in one or more screens of this group.
SENP6 inh = SENP6 protease inhibitors, primary screen, biochemical, luminescence, uHTS | Sentrin-specific protease 6 (Homo sapiens), Q9GZR1 | hit rate 1.8% among 330,000 | Recombinant SENP6 catalytic domain, aminoluciferin luminescence | inhibition, % at 10 µM;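 active = inhibition above about 50% at the single tested dose, limit read from the data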
Target sequence (Q9GZR1 628-1112 limits assumed): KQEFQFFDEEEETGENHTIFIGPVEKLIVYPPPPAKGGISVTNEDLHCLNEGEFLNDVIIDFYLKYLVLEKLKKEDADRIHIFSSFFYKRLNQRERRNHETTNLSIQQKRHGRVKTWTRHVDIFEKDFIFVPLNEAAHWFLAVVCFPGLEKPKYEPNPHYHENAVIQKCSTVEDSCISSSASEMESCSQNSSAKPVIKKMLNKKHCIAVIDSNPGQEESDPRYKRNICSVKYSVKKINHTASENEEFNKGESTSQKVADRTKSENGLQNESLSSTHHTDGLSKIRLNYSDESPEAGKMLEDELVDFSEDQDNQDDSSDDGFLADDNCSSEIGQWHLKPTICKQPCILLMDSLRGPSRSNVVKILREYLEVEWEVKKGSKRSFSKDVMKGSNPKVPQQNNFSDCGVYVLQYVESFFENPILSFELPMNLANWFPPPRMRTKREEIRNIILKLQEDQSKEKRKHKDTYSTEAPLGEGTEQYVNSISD
SENP8 block-1 = human SENP8 protease inhibitors, primary screen, biochemical, fluorescence, Nedd8 protein substrate, uHTS | AID 602440, 2012 | inhibition, % at 20 µM | Sentrin-specific protease 8 (Homo sapiens), Q96LD8 | recombinant SENP8 | hit rate 0.64% among 360,000; in the data active = inhibition mostly above about 40%, no sharp cut-off; inactive = mostly below about 27%
PPC-1+TRAIL kill = compounds killing PPC-1 cancer cells with TRAIL present, primary screen, TRAIL potentiator project, ATPLite luminescence, uHTS | cell killing (% activity), % at 4 µM or 5 µM | AID 1443, 2008 | PPC-1 cells + TRAIL, ATPLite viability luminescence | hit rate 0.41% among 220,000;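 active = cell killing above 50% in the first pass at 4 µM, then a duplicate retest at 5 µM averaging 50% or more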
SENP8 block-2 = SENP8 protease inhibitors, primary screen, biochemical, luminescence | Sentrin-specific protease 8 (Homo sapiens), Q96LD8 | purified SENP8, Z-RLRGG-aminoluciferin cleavage | inhibition, % at 10 µM | hit rate 1.2% among 330,000; in the data active = inhibition above about 50%
SENP7 inh = SENP7 protease inhibitors, primary screen, biochemical, luminescence, uHTS; Sentrin-specific protease 7 (Homo sapiens), Q9BQF6; recombinant SENP7, Z-RLRGG-aminoluciferin luminescence, 40 min; inhibition, % at 5 µM; hit rate 1.5% among 330,000; AID 434973, 2010;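 active = inhibition above about 50% at the single test dose, limit read from the data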
C8 TRAIL sens = viability loss with TRAIL in NB7+C8 cells, primary screen, TRAIL sensitizer project, cell-based, ATPlite luminescence; inhibition (viability loss, TRAIL sensitization), % at 10 µM; hit rate 1% among 360,000;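 active = compounds causing at least 50% loss of cell viability in the single-dose screen, relative to plate controls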
SENP8 confirm = SENP8 protease inhibitors, retest, confirmation, biochemical, luminescence, single concentration; shares compounds with SENP7 inh; Recombinant SENP8, Z-RLRGG-aminoluciferin luminescence, 60 min; inhibition, % at 12.5 µM; hit rate 40% among 6,200; AID 488912, 2010;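 active = mean inhibition across replicates above about 50%, limit read from the data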
SENP6 confirm = SENP6 protease inhibitors, confirmation, biochemical, luminescence, single concentration. shares compounds with SENP7 inh. recombinant SENP6, Z-RLRGG-aminoluciferin luminescence. inhibition, % at 12.5 µM. hit rate 58% among 6,200
SENP7 conf = SENP7 protease inhibitors, retest, confirmation, biochemical, luminescence, single concentration | shares compounds with SENP7 inh | recombinant SENP7, Z-RLRGG-aminoluciferin luminescence, 40 min | inhibition, % at 12.5 µM | hit rate 69% among 6,200
Casp3 SENP sel = caspase-3 protease inhibitors, confirmation, selectivity assay for SENP inhibitor project, biochemical, single concentration; hit rate 60% among 6,200; shares compounds with SENP7 inh; inhibition, % at 12.5 µM; purified caspase-3, Z-DEVD-aminoluciferin luminescence, 60 min;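 active = mean inhibition above about 50%, limit read from the data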
Target sequence (P42574 28-227 limits assumed): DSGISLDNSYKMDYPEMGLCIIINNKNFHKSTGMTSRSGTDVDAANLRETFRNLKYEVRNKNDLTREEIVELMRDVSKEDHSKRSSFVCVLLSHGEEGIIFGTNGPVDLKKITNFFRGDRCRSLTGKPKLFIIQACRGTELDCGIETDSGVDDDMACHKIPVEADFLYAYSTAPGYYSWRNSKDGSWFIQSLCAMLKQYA
Luc interf = counter-screen for SENP inhibitors: luminescence interference. shares compounds with SENP7 inh. Pre-incubated SENP8/Z-RLRGG-aminoluciferin, luciferase luminescence interference. inhibition, % at 12.5 µM. hit rate 39% among 6,200. AID 488919;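 active = mean inhibition above about 50% when retested at one dose, limit read from the data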
Large screens that a line does not name were inactive (follow-up assays come after a bar, where shown).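 The calls were made as follows, unless noted: active = mean inhibition above about 50% in the one-dose retest (limit read from the data); inactive = the rest.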

COc1ccc(-c2cn(Cc3ccc(C(N)=O)cc3)c(-c3ccncc3)n2)cc1	SENP6 inh 72, SENP8 block-2 61, SENP7 inh 68 (no result: PPC-1+TRAIL kill) | SENP8 confirm 71 | SENP6 confirm 69 | SENP7 conf 91 | Casp3 SENP sel 76 | Luc interf 54
Cc1cccc(-c2cnn(-c3ccccc3)c2N)c1	SENP6 inh 50.3, SENP7 inh 65.7 (no result: PPC-1+TRAIL kill) | SENP8 confirm inactive | SENP6 confirm inactive | SENP7 conf 81.0 | Casp3 SENP sel 64.2 | Luc interf 63.5
O=C(Nc1cccc(-c2ccc(N3CCCCC3)nn2)c1)c1ccc(Br)o1	SENP6 inh 88.6, SENP8 block-2 76.1, SENP7 inh 82.8, C8 TRAIL sens 78.4 (no result: PPC-1+TRAIL kill) | SENP8 confirm 72.8 | SENP6 confirm 78.7 | SENP7 conf 93.9 | Casp3 SENP sel 81.6 | Luc interf 60.1
O=C(/C=C/C=C/c1ccc2c(c1)OCO2)N1CCCCC1	none (no result: PPC-1+TRAIL kill)
COc1ccccc1C1Nc2cccc3cccc(c23)N1	SENP6 inh 60 | SENP8 confirm inactive | SENP6 confirm inactive | SENP7 conf inactive | Casp3 SENP sel inactive | Luc interf inactive
O=c1ccc(/C=C/c2ccccc2)nn1Cc1ccccc1	none
CCNc1nc(NC(C)(C)C)nc(N2CCCC2)n1	none
Cc1ccsc1C(=O)NCCc1nnc2ccccn12	none (no result: PPC-1+TRAIL kill)
Cc1ccnc2nc(C(=O)Nc3ccc4c(c3)OCO4)nn12	SENP6 inh 67, SENP8 block-2 57 | SENP8 confirm inactive | SENP6 confirm 63 | SENP7 conf 53 | Casp3 SENP sel 90 | Luc interf inactive
COc1ccccc1NS(=O)(=O)c1ccc(C)c(C(=O)NCC(c2cccs2)N2CCOCC2)c1 (stereo unspecified)	none (no result: SENP6 inh, PPC-1+TRAIL kill, SENP8 block-2, SENP7 inh)
COc1ccc(NC(=O)c2ccccc2)cc1	SENP6 inh 51, SENP7 inh 58 (no result: PPC-1+TRAIL kill) | SENP8 confirm inactive | SENP6 confirm inactive | SENP7 conf 78 | Casp3 SENP sel 79 | Luc interf 57
CN=c1scc(-c2cccs2)n1/N=C/c1ccccc1O	SENP6 inh 95.8, PPC-1+TRAIL kill 74.0, SENP8 block-2 93.6, SENP7 inh 94.8, C8 TRAIL sens 93.6 | SENP8 confirm inactive | SENP6 confirm 93.6 | SENP7 conf 102.3 | Casp3 SENP sel 94.4 | Luc interf inactive
CCC(C(=O)O/N=C(\N)c1ccc(Cl)cc1)c1ccccc1 (stereo unspecified)	none
O=C(O)c1cccc(OCc2ccccc2Cl)c1	SENP6 inh 94, SENP8 block-2 79, SENP7 inh 75 | SENP8 confirm 86 | SENP6 confirm 86 | SENP7 conf 97 | Casp3 SENP sel 82 | Luc interf 89
Cn1ccc(C(=O)NC(=S)Nc2ccc([N+](=O)[O-])cc2O)n1	SENP6 inh 72, SENP8 block-2 56, SENP7 inh 54 (no result: PPC-1+TRAIL kill) | SENP8 confirm 74 | SENP6 confirm 72 | SENP7 conf 93 | Casp3 SENP sel 75 | Luc interf 78
Cc1ccc(S(=O)(=O)Nc2cncnc2NS(=O)(=O)c2ccc(C)cc2)cc1	none (no result: SENP6 inh, PPC-1+TRAIL kill, SENP8 block-2, SENP7 inh)
CC(=O)Nc1ccc(NC(=O)C(C)OC(=O)c2c(NC(C)=O)sc(C)c2C)cc1 (stereo unspecified)	none (no result: PPC-1+TRAIL kill)
Cc1cccc(NC(=O)c2ccc(OC3CSC3)cc2)c1	SENP6 inh 94, SENP8 block-2 91, SENP7 inh 97 | SENP8 confirm 66 | SENP6 confirm 89 | SENP7 conf 99 | Casp3 SENP sel 93 | Luc interf 61
CCN(CC)CCNC(=O)C(Cl)=C1C(Cl)=C(Cl)C(Cl)=C1Cl	none (no result: SENP6 inh, PPC-1+TRAIL kill, SENP8 block-2, SENP7 inh)
Cc1ccccc1-c1nnc(-c2ccc(Cl)cc2)o1	SENP8 block-2 57.6, SENP7 inh 75.2 | SENP8 confirm inactive | SENP6 confirm inactive | SENP7 conf inactive | Casp3 SENP sel inactive | Luc interf inactive
COc1cccc(C(=O)Nc2ccc(NC(C)=O)cn2)c1	none
Cc1nnc2sc(-c3cccc(F)c3)nn2c1=O	SENP8 block-2 69.7 (no result: PPC-1+TRAIL kill) | SENP8 confirm 50.1 | SENP6 confirm 63.1 | SENP7 conf inactive | Casp3 SENP sel 58.0 | Luc interf inactive
CC(C)(C)c1cc(NC(=O)C2(C)CCN2C(=O)c2ccccc2CCc2ccccc2)no1 (stereo unspecified)	none (no result: SENP6 inh, PPC-1+TRAIL kill, SENP8 block-2, SENP7 inh)
COC(=O)c1ccc(N/C=C/C(=O)c2ccccc2)cc1	SENP6 inh 90, SENP8 block-2 75, SENP7 inh 96, C8 TRAIL sens 55 (no result: PPC-1+TRAIL kill) | SENP8 confirm inactive | SENP6 confirm inactive | SENP7 conf inactive | Casp3 SENP sel inactive | Luc interf inactive
Cn1c(C(=O)N2CCN(c3ccc(Cl)cc3)CC2)cc2c(=O)[nH]c3ccccc3c21	none
Cc1ccc(C)c(NC(=O)CN(C)C(=O)c2ccc(S(=O)(=O)N3CCCCCC3)cc2)c1	none (no result: PPC-1+TRAIL kill)
CC(=O)NC(c1ccc(Cl)cc1)c1ccc2cccnc2c1O (stereo unspecified)	none (no result: SENP6 inh, PPC-1+TRAIL kill, SENP8 block-2, SENP7 inh)
Oc1c(C=Nc2ccccc2)sc2ccccc12	SENP6 inh 97.1, SENP8 block-2 96.6, SENP7 inh 101.3 (no result: PPC-1+TRAIL kill) | SENP8 confirm 91.8 | SENP6 confirm 99.8 | SENP7 conf 102.9 | Casp3 SENP sel 98.5 | Luc interf inactive
CCN1CCN(c2ccc(NC(=O)c3cccc(OCc4ccccc4)c3)cc2)CC1	SENP6 inh 56 | SENP8 confirm inactive | SENP6 confirm inactive | SENP7 conf inactive | Casp3 SENP sel inactive | Luc interf inactive
CCCCn1cnc2c(SCc3ccc(Br)cc3)nc(N)nc21	none (no result: SENP6 inh, PPC-1+TRAIL kill, SENP8 block-2, SENP7 inh)
CS(=O)(=O)c1ccc2nc(NC(=O)Nc3ccccc3F)sc2c1	SENP7 inh 71.9 (no result: PPC-1+TRAIL kill) | SENP8 confirm inactive | SENP6 confirm inactive | SENP7 conf inactive | Casp3 SENP sel inactive | Luc interf inactive
